The structures appear in SMILES notation. About 83,000 compounds went through this panel and 20% of them were active in at least one assay; those are over-represented in the sample as a whole.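 Percent growth is the endpoint: 0 to 100 indicates growth inhibition (40 means 60% inhibition), 0 means no net growth, and negative values indicate cell death.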 Unmarked numbers belong to inactive results. The source made the active and inactive calls. How the source made its calls: active means growth percent below 10; inactive means the rest.

From PubChem BioAssay (NCI) come the findings set out here.

This assay relates to MDA-MB-468 breast. Description: NCI-60 one-dose screen, 48 h (100 = growth as untreated, 0 = no growth, -100 = all killed). As to conditions: 10 µM unless noted.
As to `CC(=O)Nc1ccc(CC#N)cc1Br`, the growth is 102%.

In the case of `COc1cc(Cn2cc3c(c2)-c2onc(CN4CCCC4)c2CC3)cc(OC)c1OC`, the growth is 82.7%.

As to `CCSc1ccc(C2C(Br)C(=O)N2c2cc(OC)c(OC)c(OC)c2)cc1` (stereo not given), the growth was 27.7%.

Take `OCC(O)C(O)C(O)C(O)/C=N/O` (stereo not given): the growth is 99.5%.

For the molecule `Oc1c(Br)cc(Cl)cc1C(c1cc(Cl)cc(Br)c1O)C(Cl)(Cl)Cl`, the growth is -4.05% (active).

Turning to `COc1ccc(-c2cc(Nc3ccnc(N4CCOCC4)n3)on2)cc1`, the growth was 24.8%.

With `O=C(C[n+]1ccnc2ccccc21)c1ccc(O)c(O)c1`, the growth is 3.88% (active).

For `O=C(Nc1ccc(Oc2ccc(Nc3nc4ccccc4s3)cc2)cc1)Nc1ccc(Cl)c(Cl)c1`, the growth was 8.01% (active).

As for `Cn1ccnc1C(=O)/C=C/c1ccc(CC(=O)Nc2ccc(Br)cc2)cc1`, the growth is 0.947% (active).

Take `O=C(CCl)Nc1ccccc1SCc1cc(Cl)cc2c1OCOC2`: the growth was 51.6%.

Turning to `NC(=S)N/N=C/c1ccc(OC(=O)COc2cc(Cl)c(Cl)cc2Cl)cn1`, the growth is -0.374% (active).

On to `CCCCCCN(CCCCCC)CC(O)c1cccc2ccc(Cl)cc12` (stereo not given), for which the growth is 87.6%.

For `CN(C)CCNC(=O)c1ccc(-c2nc3ccc4[nH]ncc4c3c3c2COCC3)cc1`, the growth was -54.5% (active).

As for `O=C1C(Cl)=C(Oc2ccccc2)C(=O)c2ccccc21`, the growth is 13%.

Turning to `NC1[C@H](c2c[nH]c3ccccc23)c2c([nH]c3ccccc23)[C@H]1c1c[nH]c2ccccc12` (stereo not given in full), the growth is 106%.

As for `CC(O)C(N)=O` (stereo not given), the growth was 107%.

As to `Cc1cc(Nc2nc(-c3cccnc3)nc3ccccc23)n[nH]1`, the growth was 26.8%.

Regarding `Cn1ncc2c(Sc3ccc(Cl)cc3)ncnc21`, the growth is 92.2%.

`O=C(c1ccc(C(F)(F)F)c(Cl)c1)N(Cc1ccc(Cl)cc1)c1ccc(-c2cc(C(F)(F)F)[nH]n2)c(O)c1`: the growth is -11.5% (active).

Consider `CCN(CC)c1ccc(/C=C(\C#N)c2cc3ccccc3[nH]2)cc1`, for which the growth is 47.3%.

On to `O=C1c2cccc3cccc(c23)C(=O)N1CC#Cc1ccc2c3c(cccc13)C(=O)N(CCO)C2=O`, for which the growth is 94.2%.

In the case of `CC1SC(c2c(Cl)cccc2Cl)N(NC(=O)c2[nH]c3ccc(F)cc3c2-c2ccccc2)C1=O` (stereo not given), the growth was 66.8%.

As to `Nc1cc(-c2c[nH]c3ccc(F)cc23)nc2cc(-c3c[nH]c4ccc(F)cc34)nn12`, the growth is 115%.

Turning to `COc1cc(-c2nc3sc4c(c3c(=O)[nH]2)CCCCCC4)cc(OC)c1OC`, the growth is 20%.

Turning to `COc1ccc(C2C=C(c3ccc(OC)c(OC)c3)N=C3SC=CN32)c(Br)c1` (stereo not given), the growth was 54.5%.

`Cc1ccc(NC(=S)N/C=C(\c2ccccc2)S(=O)Cc2ccccc2)c(C)c1` (stereo not given): the growth is 100%.

Consider `Clc1ccc(N2N=C(c3cccc(Nc4ccncc4)c3)CC2c2ccc(Br)cc2)cc1` (stereo not given), for which the growth was -27.1% (active).

`C=CN(C(=O)N1CCN(c2cc3c(cc2F)c(=O)c(C(=O)O)cn3C2CC2)CC1)c1nc(-c2ccc(OC)cc2)cs1`: the growth is 13.4%.

`Cc1ccccc1OC(=O)c1cccc(Cl)c1`: the growth is 107%.

Consider `c1ccc(Cc2cccc[n+]2C(c2ccccc2)c2ccccc2)cc1`, for which the growth is -6.43% (active).

Consider `COc1cc(C[C@H]2COc3cc(O)cc(O)c3C2=O)ccc1O`, for which the growth was 26.2%.

In the case of `COc1ccc2oc(=O)cc(C(c3ccc[nH]3)c3ccc[nH]3)c2c1`, the growth is 5.5% (active).

In the case of `CCOc1cc(CCNS(=O)(=O)c2ccc(C)cc2)c(C(C)=O)cc1OCC`, the growth is 67.1% [100 µM].

Turning to `O=S(Cc1ccccc1)/C(=C/NC(=S)Nc1ccccc1)c1ccccc1` (stereo not given), the growth was 108%.

For `Cc1csc(-c2nnc(Nc3ccc(Oc4ncccc4-c4ccnc(N)n4)cc3)c3ccccc23)c1`, the growth is 41.6%.

Regarding `O=C1C(c2ccccc2)C2C=CC(C2)N1O` (stereo not given), the growth was 98.9%.

Consider `O=C(Nc1ccc(OCc2nnc(-c3ccccc3)o2)c(F)c1)Nc1ccc(Cl)c(Cl)c1`, for which the growth is 26.3%.

As for `Cc1ccccc1N1C(c2ccccc2)=NNC12C=CC(=O)C=C2Cl` (stereo not given), the growth is 109%.

As to `C=C1C(=O)O[C@H]2[C@H]1CC/C(CNC(=O)/C=C/c1cccc(OC)c1)=C\CC[C@@]1(C)O[C@@H]21`, the growth was -36.5% (active).

Consider `CCCCC1CCCCN1C(=O)OCC` (stereo not given), for which the growth was 114%.
